40 molecules from the supplement of paper PMC10646978 can be followed below.

For this assay, the system named is RAW-Dual (murine macrophage reporter line). Kind of assay: viability score (confluency relative to resting cells, overnight) (fraction); higher = more viable, active = viable (0.7 or more). Conditions: modulator concentration 10 µM. In a few lines: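 Compound was added at a final 10 μM to RAW-Dual macrophages in 384-well plates and left overnight. Confluency was imaged with IncuCyte, and two masks were generated in IncuCyte software over all imaged wells. Each viability score is confluency relative to resting cells, and a compound met the cutoff only when both masks were above 70% of resting cells.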
In the case of `CC1ON(c2ccc(Cl)c(Cl)c2)C(=O)NC1=O` (stereo not given), the viability score is 0.998 (active).
With `Oc1ccc2ccccc2c1SSc1c(O)ccc2ccccc12` the figure was 0.963 (active); with `COc1ccc2cc1Oc1ccc(cc1)C[C@H]1c3c(cc4c(c3Oc3cc5c(cc3OC)CCN(C)[C@@H]5C2)OCO4)CCN1C`, 0.991 (active).
In the case of `CCOc1ccc(OCCCCOc2cccc(C)c2)cc1`, the viability score is 1.01 (active).
With `Cc1cccc(C)c1N(CC(=O)Nc1ccc(-c2ncon2)cc1)C(=O)C1CCS(=O)(=O)CC1`, the viability score was 0.999 (active).
With `c1ccc(-n2nnnc2Sc2ncnc3sc4c(c23)CCCC4)cc1`, the viability score was 0.994 (active).
Regarding `O=S(=O)(Cc1ccccc1)Nc1ccccn1`, the viability score was 1 (active).
With `COc1c(C)c2c(c(O)c1C/C=C(\C)CCC(=O)O)C(=O)OC2` the figure was 0.587 (inactive).
With `O=C(CCCN1CCN(c2ccccn2)CC1)c1ccc(F)cc1` the figure was 0.977 (active); with `Cc1cc(OC2CCN(C(=O)c3csc(C)n3)CC2)nc(C)n1`, 1.01 (active).
`O=C1C(Cl)=C(N2CCCCC2)C(=O)N1c1ccc(Cl)c(Cl)c1`: the viability score is 1 (active).
With `CN(C)CCC(c1ccccc1)c1ccccn1.O=C(O)/C=C\C(=O)O` (stereo not given) the figure was 0.377 (inactive).
With `CS(=O)(=O)N(CC(=O)NC1CC1)c1cccc2ccccc12` the figure was 1.01 (active); with `Cc1ccc(-c2cc(NC(=O)c3ccc([N+](=O)[O-])cc3)[nH]n2)cc1`, 0.971 (active).
For `Cn1nc(CNS(=O)(=O)c2cccc(C(F)(F)F)c2)c2c1CCOC2` the value was 1 (active); for `CC(C)NCC(O)COc1cccc2ccccc12.Cl` (stereo not given), 0.984 (active); for `CCOC(=O)C1=C(C)N(c2ccc(OC)cc2)C(=O)C1=Cc1ccc(C(=O)O)cc1`, 0.997 (active).
For `Oc1ccc(N=Cc2ccccc2O)cc1`, the viability score was 0.584 (inactive).
On to `CC(=O)N1CC(C(=O)Nc2ccc(Br)c(C)c2)C1`, for which the viability score is 0.997 (active).
With `CCOc1cc([C@@H](CS(C)(=O)=O)N2C(=O)c3cccc(NC(C)=O)c3C2=O)ccc1OC` the figure was 0.977 (active).
With `Cc1cn2nc(C(=O)Nc3ccccc3N3CCN(C)CC3)cc2c(=O)[nH]1` the figure was 0.941 (active).
With `O=c1ncnc2[nH][nH]cc1-2` the figure was 1.02 (active).
On to `COC(=O)C1=CN(CC2CCCO2)C=C(C(=O)OC)C1c1ccsc1` (stereo not given), for which the viability score was 1.01 (active).
For `CCOc1ccccc1OCCCCOc1cccc(C)c1C` the value was 1 (active); for `Cc1cccc(-c2cc3nc(C)c(Cl)c(O)n3n2)c1`, 0.996 (active); for `O=C(NNC(=O)c1sc2cc(F)ccc2c1Cl)Nc1ccc(Cl)cc1`, 1 (active).
For `Cc1cn([C@H]2C=C[C@@H](CO)O2)c(=O)[nH]c1=O` [Prestw-1279] the value was 0.998 (active); for `CCCCC1(C)OC(=O)C(=Cc2ccc(OC)c([N+](=O)[O-])c2)C(=O)O1` (stereo not given), 1 (active).
For `CC1(C)CCCC2(C)C1CCC1(C)OC(=O)CC12` (stereo not given) the value was 0.159 (inactive).
For the molecule `Cn1cc(CC(=O)NC2CCN(c3cc(C(F)(F)F)ncn3)CC2)c2ccccc21`, the viability score was 0.929 (active).
For `COCCN1C(=O)CN(C2CCN(Cc3cc(OC)cc(OC)c3)CC2)C1=O` the value was 1.01 (active); for `CC(C)Cn1cc(Cl)c(=O)n(CC(C)C)c1=O`, 0.996 (active); for `Br.CCCc1cc(-c2nc(-c3ccc(C)cc3)cs2)ccn1`, 0.993 (active).
With `CCCCCn1c(=O)[nH]c2cc(C(=O)N3CCN(C(=O)OCC)CC3)ccc2c1=O` the figure was 0.974 (active); with `COc1ccc(NC(=O)Cc2cn(Cc3ccccc3)c3ccccc23)cc1OC`, 0.96 (active).
With `O=C(NN=Cc1sc2ccccc2c1Cl)c1ccncc1` the figure was 1.01 (active); with `CS(=O)(=O)N(CC(=O)NCC1CCCO1)c1ccc(Cl)c(C(F)(F)F)c1` (stereo not given), 0.998 (active); with `COC(=O)C1C(c2ccccc2)C(C(=O)Oc2ccc(C(C)=O)cc2)C1c1ccccc1` (stereo not given), 1.02 (active).
Consider `CCN(CC)Cc1ccc(Nc2ccnc3cc(Cl)ccc23)cc1O.Cl.Cl`, for which the viability score was 1.04 (active).
In the case of `CS(=O)(=O)N1CC(C(=O)N2CCN(c3cccc(Cl)c3Cl)CC2)C1`, the viability score was 0.999 (active).
